Results filed as inconclusive are left out. Activity calls are given as the source filed them. Unless noted, the call rests on the fitted dose curve; in most records, active means well fitted curve in the direction sought with a large enough effect in the repeat runs; inconclusive means weak or mixed curves; inactive means no such curve, though single readings can be large; an effect the other way counts as inactive or inconclusive.
What was measured:
[1] = qHTS assay for small molecules that induce genotoxicity in human embryonic kidney cells expressing luciferase-tagged ATAD5 (AID 651632); further: nearly all actives have a fitted effect of over 15% in size
How it was run: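 Luminescent reporter readout, HEK293T ATAD5-luc line: 16 hr drug exposure (37C, 5% CO2) followed by Amplite, 30 min RT.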

[2] = qHTS assay for small molecule agonists of the p53 signaling pathway - cell viability (AID 651633; calls by dose curve;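 further: p53RE-bla HCT reporter cells with a stable beta-lactamase p53 reporter; series mostly up to about 83 µM; nearly all actives have a fitted effect of over 30% in size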)
How it was run: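 Viability counter-read: CellTiter-Glo luminescence (30 min, room temperature) in the same p53RE-bla plates. These plates had been exposed to compounds for 16 h at 37 C.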

[3] = qHTS assay for small molecules that induce genotoxicity in human embryonic kidney cells expressing luciferase-tagged ATAD5 - cell viability (AID 651634; calls by dose curve; further: nearly all actives have a fitted effect of over 25% in size)
How it was run: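 Viability read: CellTiter-Fluor fluorescence, 30 min at 37C. Cells: HEK293T, luciferase-tagged ATAD5. Exposure: 15.5 hr, 37C, 5% CO2, compound or DMSO vehicle.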

[4] = qHTS assay for small molecule disruptors of the mitochondrial membrane potential - cell viability (AID 720634; calls by dose curve;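 further: human HepG2 liver cancer cells; series mostly up to about 83 µM; nearly all actives have a fitted effect of over 20% in size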)
How it was run: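 HepG2, 1 hr compound, 37 C. ATP luminescence via CellTiter-Glo, 30 min RT, same well as m-MPI.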

[5] = qHTS assay for small molecule disruptors of the mitochondrial membrane potential (AID 720635)
How it was run: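 Mitochondrial membrane potential tracked with Mito-MPS dye, red aggregates (ex 540/em 590 nm) against green monomers (ex 490/em 535 nm). Compound treatment 1 hr at 37C, dye 30 min in HepG2.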

[6] = qHTS assay to test for compound auto fluorescence at 590 nm (red) in HepG2 cells (AID 720674)
How it was run: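 We screened compounds on adherent HepG2 cells, incubating them for an hour at 37 C in 5% CO2 before reading emission at 590 nm under 540 nm excitation; values reflect equivalence to Rose Bengal sodium fluorescence.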

[7] = qHTS assay to test for compound auto fluorescence at 535 nm (green) in HepG2 cells (AID 720675)
[8] = qHTS assay to test for compound auto fluorescence at 460 nm (blue) in HEK293 cells (AID 720678)
How it was run: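 Triamterene serves as the blue fluorophore standard. Compound signal at 405/460 nm is read in HEK293 wells (2,000 cells, 10% dialyzed FBS) after overnight treatment at 37C.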

[9] = qHTS assay to test for compound auto fluorescence at 590 nm (red) in HEK293 cells (AID 720679)
How it was run: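 We plated HEK293 cells in 10% dialyzed FBS medium, let them adhere for 4-5 hr, then added 23 nL compound. Overnight at 37C and 5% CO2 preceded fluorescence measurement at 540/590nm.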

[10] = qHTS assay to test for compound auto fluorescence at 535 nm (green) in HEK293 cells (AID 720680)
[11] = qHTS assay to test for compound auto fluorescence at 460 nm (blue) in HEK293 cell free culture (AID 720681)
How it was run: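 Blue fluorescence (Ex 405/Em 460 nm, triamterene-equivalent) was read immediately after pin transfer of compound or DMSO into medium (DMEM, 10% FBS) without cells.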

[12] = qHTS assay to test for compound auto fluorescence at 535 nm (green) in HEK293 cell free culture (AID 720682)
How it was run: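 Each library compound, or DMSO control, is added by pintool to medium alone, comprising DMEM and 10% FBS. Emission at 535 nm following 485 nm excitation is quantified against fluorescein.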

[13] = qHTS assay to test for compound auto fluorescence at 590 nm (red) in HEK293 cell free culture (AID 720683)
How it was run: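 Red-channel autofluorescence of compounds in culture medium (DMEM, 10% FBS), no cells, measured at 540/590 nm. Rose Bengal sodium is the reference fluorophore for equivalence.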

[14] = qHTS assay to test for compound auto fluorescence at 590 nm (red) in HepG2 cell free culture (AID 720684)
How it was run: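 Steps: dispense MEM/10% FBS medium, no cells; pin compound or DMSO vehicle; read red channel, Ex/Em 540/590 nm. Output given as Rose Bengal sodium equivalents.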

[15] = qHTS assay to test for compound auto fluorescence at 460 nm (blue) in HepG2 cell free culture (AID 720685)
How it was run: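 Compound (23 nL) or DMSO pinned into cell-free MEM with 10% FBS; blue fluorescence read at 405/460 nm excitation/emission, expressed as auto-fluorescence equivalency to triamterene.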

[16] = qHTS assay to test for compound auto fluorescence at 535 nm (green) in HepG2 cell free culture (AID 720686)
[17] = qHTS assay to test for compound auto fluorescence at 460 nm (blue) in HepG2 cells (AID 720687)
How it was run: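 Blue-channel autofluorescence (Ex/Em 405/460 nm, triamterene-equivalent) was measured after 1 hr compound exposure at 37 C, 5% CO2. Cells were HepG2, plated overnight at 37 C in MEM plus 10% FBS.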

[18] = biological target: Glucocorticoid receptor (Homo sapiens) (UniProt P04150); experiment: qHTS assay to identify small molecule agonists of the glucocorticoid receptor (GR) signaling pathway (AID 720691; active means well fitted activation curve with a large enough effect in the signal ratio in the repeat runs, not every such curve was filed as active; the % refers to the signal ratio)
How it was run: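 qHTS in GR-bla HeLa cells: 4 h settling at 37 C/5% CO2, 18 h compound incubation at 37 C, 2 h LiveBLAzer B/G FRET substrate at room temperature, fluorescence intensity measured.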

[19] = biological target: Glucocorticoid receptor (Homo sapiens) (UniProt P04150); experiment: qHTS assay to identify small molecule antagonists of the glucocorticoid receptor (GR) signaling pathway (AID 720692; active means well fitted inhibition curve with a large enough effect in the signal ratio in the repeat runs, not every such curve was filed as active; the % refers to the signal ratio)
How it was run: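 Inhibition of glucocorticoid signalling is measured in HeLa cells with a GRE-controlled beta-lactamase reporter; cells are co-treated with compound and 5 nM dexamethasone (final) for 18 h before FRET substrate readout.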
On the % scale 0 is the no-effect control and ±100 the full control effect.

Glucocorticoid receptor (Homo sapiens), sequence (P04150 whole entry, looked up): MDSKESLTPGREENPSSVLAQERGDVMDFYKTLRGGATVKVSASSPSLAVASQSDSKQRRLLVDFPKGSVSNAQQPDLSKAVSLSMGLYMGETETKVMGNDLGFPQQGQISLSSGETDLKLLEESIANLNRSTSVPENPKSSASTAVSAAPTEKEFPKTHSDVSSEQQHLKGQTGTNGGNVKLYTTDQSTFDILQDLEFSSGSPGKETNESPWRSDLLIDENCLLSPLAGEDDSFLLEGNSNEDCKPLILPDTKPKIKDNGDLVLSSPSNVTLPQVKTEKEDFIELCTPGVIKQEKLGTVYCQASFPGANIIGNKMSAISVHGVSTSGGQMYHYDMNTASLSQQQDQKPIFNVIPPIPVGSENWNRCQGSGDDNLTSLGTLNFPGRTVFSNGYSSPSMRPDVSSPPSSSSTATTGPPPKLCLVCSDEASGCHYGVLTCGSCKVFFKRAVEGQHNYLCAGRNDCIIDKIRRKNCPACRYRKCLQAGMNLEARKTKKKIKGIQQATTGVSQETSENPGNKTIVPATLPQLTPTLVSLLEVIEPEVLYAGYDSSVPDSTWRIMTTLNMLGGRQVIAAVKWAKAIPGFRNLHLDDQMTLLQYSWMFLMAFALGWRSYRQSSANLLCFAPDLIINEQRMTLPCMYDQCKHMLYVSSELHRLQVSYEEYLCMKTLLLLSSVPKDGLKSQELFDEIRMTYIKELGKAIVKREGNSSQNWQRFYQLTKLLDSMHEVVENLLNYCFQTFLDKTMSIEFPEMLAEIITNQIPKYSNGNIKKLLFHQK

CCCCCC1CCCC(=O)O1 (stereo unspecified)
inactive: outcome [1] | outcome [2] | Potency [3] | outcome [4] | Potency [5] | outcome [6] | outcome [7] | outcome [8] | outcome [9] | outcome [10] | outcome [11] | outcome [12] | outcome [13] | outcome [14] | outcome [15] | outcome [16] | outcome [17] | Potency [18] | outcome [19]

C/C=C(\C)C(=O)OCC/C=C\CC
inactive: outcome [1] | outcome [2] | Potency [3] | outcome [4] | Potency [5] | outcome [6] | outcome [7] | outcome [8] | outcome [9] | outcome [11] | outcome [12] | outcome [13] | outcome [14] | outcome [15] | outcome [16] | outcome [17] | Potency [18] | outcome [19]

O=P(O)(O)OCC(O)CO (stereo unspecified)
inactive: outcome [1] | outcome [2] | Potency [3] | outcome [4] | Potency [5] | outcome [6] | outcome [7] | outcome [8] | outcome [9] | outcome [10] | outcome [11] | outcome [12] | outcome [13] | outcome [14] | outcome [15] | outcome [16] | outcome [17]

Cc1nc([N+](=O)[O-])cn1-c1ccc([N+](=O)[O-])cc1
inactive: outcome [1] | outcome [2] | Potency [3] | outcome [4] | Potency [5] | outcome [6] | outcome [7] | outcome [8] | outcome [9] | outcome [10] | outcome [11] | outcome [12] | outcome [13] | outcome [14] | outcome [15] | outcome [16] | outcome [17] | Potency [18] | outcome [19]

O=C1OC(=O)c2ccccc21
inactive: outcome [1] | outcome [2] | Potency [3] | outcome [4] | Potency [5] | outcome [6] | outcome [7] | outcome [8] | outcome [9] | outcome [10] | outcome [11] | outcome [12] | outcome [13] | outcome [14] | outcome [15] | outcome [16] | outcome [17] | Potency [18]

CN(C1CCCCC1)S(=O)(=O)c1ccccc1N
inactive: outcome [1] | outcome [2] | Potency [3] | outcome [4] | outcome [6] | outcome [7] | outcome [8] | outcome [9] | outcome [10] | outcome [11] | outcome [12] | outcome [13] | outcome [14] | outcome [15] | outcome [16] | outcome [17]

CCC(CO)CO
inactive: outcome [1] | outcome [2] | Potency [3] | outcome [4] | outcome [6] | outcome [7] | outcome [8] | outcome [9] | outcome [10] | outcome [11] | outcome [12] | outcome [13] | outcome [14] | outcome [15] | outcome [16] | outcome [17] | Potency [18] | outcome [19]

C=CCOc1cc(Cl)ccc1C(=O)NCCN(CC)CC
inactive: outcome [1] | outcome [2] | Potency [3] | outcome [4] | outcome [6] | outcome [7] | outcome [8] | outcome [9] | outcome [10] | outcome [11] | outcome [12] | outcome [13] | outcome [14] | outcome [15] | outcome [16] | outcome [17] | Potency [18] | outcome [19]

O=S(=O)(O)SSS(=O)(=O)O
inactive: outcome [1] | outcome [2] | Potency [3] | outcome [4] | outcome [6] | outcome [7] | outcome [8] | outcome [9] | outcome [10] | outcome [11] | outcome [12] | outcome [13] | outcome [14] | outcome [15] | outcome [16] | outcome [17]

CCN(CCC#N)c1ccccc1
inactive: outcome [1] | outcome [2] | Potency [3] | outcome [4] | outcome [6] | outcome [7] | outcome [8] | outcome [9] | outcome [10] | outcome [11] | outcome [12] | outcome [13] | outcome [14] | outcome [15] | outcome [16] | outcome [17] | Potency [18] | outcome [19]

Cc1nc2ccccc2c(=O)o1
inactive: outcome [1] | outcome [2] | Potency [3] | outcome [4] | outcome [6] | outcome [7] | outcome [8] | outcome [9] | outcome [10] | outcome [11] | outcome [12] | outcome [13] | outcome [14] | outcome [15] | outcome [16] | outcome [17]

CC(C)CCC(=O)CCC(C)C
inactive: outcome [1] | outcome [2] | Potency [3] | outcome [4] | outcome [6] | outcome [7] | outcome [8] | outcome [9] | outcome [10] | outcome [11] | outcome [12] | outcome [13] | outcome [14] | outcome [15] | outcome [16] | outcome [17]

CC(C)(C)NCCO
inactive: outcome [1] | outcome [2] | Potency [3] | outcome [4] | outcome [6] | outcome [7] | outcome [8] | outcome [9] | outcome [11] | outcome [12] | outcome [13] | outcome [14] | outcome [15] | outcome [16] | outcome [17] | outcome [19]

CC1=CC[C@H](CC=O)C1(C)C
inactive: outcome [1] | outcome [2] | Potency [3] | Potency [5] | outcome [6] | outcome [7] | outcome [8] | outcome [9] | outcome [11] | outcome [12] | outcome [13] | outcome [14] | outcome [15] | outcome [16] | outcome [17]

BrC/C=C/CBr
inactive: outcome [1] | outcome [2] | Potency [3] | outcome [4] | fluorescence, relative to Rose Bengal [6] -0.458% [at 18.6 µM] | fluorescence, % of fluorescein control [7] -0.0535% [at 18.6 µM] | fluorescence, % of triamterene [8] 0.0974% [at 18.6 µM] | fluorescence, % of fluorescent control [9] 0.0091% [at 18.6 µM] | fluorescence, % of fluorescein [10] 0.0238% [at 18.6 µM] | fluorescence, % of fluorescent control [11] -0.0065% [at 18.6 µM] | activity change [12] 0.0973% [at 18.6 µM] | fluorescence, % of fluorescent control [13] -0.0344% [at 18.6 µM] | fluorescence, % of Rose Bengal [14] 0.0351% [at 18.6 µM] | fluorescence, % of fluorescent control [15] -0.08% [at 18.6 µM] | fluorescence, % of fluorescein control [16] -0.0214% [at 18.6 µM] | fluorescence, % of fluorescent control [17] 0.058% [at 18.6 µM]

— PubChem BioAssay (Tox21)
